The text below walks through data of ChEMBL document CHEMBL2218924, “A broad activity screen in support of a chemogenomic map for kinase signalling research and drug discovery” (Biochem J, 2013).

The target of assay [1] is T1, Serine/threonine-protein kinase TAO1 (Homo sapiens) (UniProt Q7L7X3).
T1 sequence (whole entry): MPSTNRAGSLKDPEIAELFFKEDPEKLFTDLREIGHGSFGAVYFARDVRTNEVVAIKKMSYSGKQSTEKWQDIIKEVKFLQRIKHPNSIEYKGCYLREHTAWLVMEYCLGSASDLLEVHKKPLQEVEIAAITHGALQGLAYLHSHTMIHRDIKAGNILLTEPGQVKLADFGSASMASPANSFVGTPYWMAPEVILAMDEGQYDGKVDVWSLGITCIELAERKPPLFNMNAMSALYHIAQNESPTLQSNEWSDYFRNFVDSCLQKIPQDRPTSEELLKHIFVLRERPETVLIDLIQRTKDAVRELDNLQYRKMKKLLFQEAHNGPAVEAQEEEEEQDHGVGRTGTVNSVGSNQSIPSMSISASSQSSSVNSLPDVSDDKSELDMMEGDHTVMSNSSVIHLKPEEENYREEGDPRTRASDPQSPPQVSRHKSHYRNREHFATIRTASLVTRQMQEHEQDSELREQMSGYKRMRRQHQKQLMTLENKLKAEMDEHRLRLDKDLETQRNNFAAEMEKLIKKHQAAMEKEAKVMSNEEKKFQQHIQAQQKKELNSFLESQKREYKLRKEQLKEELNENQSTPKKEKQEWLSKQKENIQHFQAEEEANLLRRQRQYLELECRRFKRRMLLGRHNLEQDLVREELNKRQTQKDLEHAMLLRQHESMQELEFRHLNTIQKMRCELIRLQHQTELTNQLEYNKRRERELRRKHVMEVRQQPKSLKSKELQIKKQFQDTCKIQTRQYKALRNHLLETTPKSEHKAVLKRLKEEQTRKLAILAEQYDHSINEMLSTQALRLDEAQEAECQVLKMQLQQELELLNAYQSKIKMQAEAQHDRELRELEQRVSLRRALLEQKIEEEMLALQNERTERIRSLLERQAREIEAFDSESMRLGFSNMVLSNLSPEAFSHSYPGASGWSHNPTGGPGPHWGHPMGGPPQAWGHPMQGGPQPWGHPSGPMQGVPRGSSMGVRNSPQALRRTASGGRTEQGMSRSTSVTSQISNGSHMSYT
The following applies: at 1 µM.

The target in assay [2] is T1, Serine/threonine-protein kinase TAO1 (Homo sapiens). Particulars: at 10 µM.
Assay [3] has as its target T2, Serine/threonine-protein kinase TBK1 (Homo sapiens) (UniProt Q9UHD2).
T2 sequence (whole entry): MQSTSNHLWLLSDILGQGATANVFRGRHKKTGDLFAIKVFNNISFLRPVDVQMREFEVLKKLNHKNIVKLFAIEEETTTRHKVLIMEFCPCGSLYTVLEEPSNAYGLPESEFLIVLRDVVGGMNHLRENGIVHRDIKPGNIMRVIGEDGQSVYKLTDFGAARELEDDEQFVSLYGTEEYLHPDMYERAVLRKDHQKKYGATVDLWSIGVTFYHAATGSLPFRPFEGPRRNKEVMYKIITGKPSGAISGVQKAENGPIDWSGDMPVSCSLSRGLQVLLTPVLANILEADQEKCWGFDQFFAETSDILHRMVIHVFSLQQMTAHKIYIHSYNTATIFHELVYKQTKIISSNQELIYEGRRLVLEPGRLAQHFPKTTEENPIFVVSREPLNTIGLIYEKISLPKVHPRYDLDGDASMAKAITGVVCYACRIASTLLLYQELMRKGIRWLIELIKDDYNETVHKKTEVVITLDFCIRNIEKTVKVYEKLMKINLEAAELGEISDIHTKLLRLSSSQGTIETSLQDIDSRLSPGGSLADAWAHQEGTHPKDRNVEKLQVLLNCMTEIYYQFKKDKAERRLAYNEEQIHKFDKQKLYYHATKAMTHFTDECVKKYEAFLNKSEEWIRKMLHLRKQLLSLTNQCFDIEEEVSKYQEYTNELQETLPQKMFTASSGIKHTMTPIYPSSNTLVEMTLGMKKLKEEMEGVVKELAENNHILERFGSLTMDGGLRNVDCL
Particulars: at 1 µM.

The target of assay [4] is T2, Serine/threonine-protein kinase TBK1 (Homo sapiens). Particulars: at 10 µM.
The target of assay [5] is T3, TGF-beta receptor type-1 (Homo sapiens) (UniProt P36897).
T3 sequence (whole entry): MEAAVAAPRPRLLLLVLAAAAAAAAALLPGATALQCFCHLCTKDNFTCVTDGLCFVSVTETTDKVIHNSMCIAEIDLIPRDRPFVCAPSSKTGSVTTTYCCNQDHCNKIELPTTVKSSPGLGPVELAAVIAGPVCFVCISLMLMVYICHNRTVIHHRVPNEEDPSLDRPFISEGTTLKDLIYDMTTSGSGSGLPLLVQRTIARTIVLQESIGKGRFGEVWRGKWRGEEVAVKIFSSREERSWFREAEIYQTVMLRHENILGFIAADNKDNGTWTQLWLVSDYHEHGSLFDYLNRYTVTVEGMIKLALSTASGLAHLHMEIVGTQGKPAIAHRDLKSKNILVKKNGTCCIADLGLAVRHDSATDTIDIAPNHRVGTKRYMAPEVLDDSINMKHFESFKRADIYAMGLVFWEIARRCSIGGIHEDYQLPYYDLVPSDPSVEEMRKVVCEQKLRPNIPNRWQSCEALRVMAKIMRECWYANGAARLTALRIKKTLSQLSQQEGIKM
The following applies: at 10 µM.

The target of assay [6] is T4, Inhibitor of nuclear factor kappa-B kinase subunit alpha (Homo sapiens) (UniProt O15111).
T4 sequence (whole entry): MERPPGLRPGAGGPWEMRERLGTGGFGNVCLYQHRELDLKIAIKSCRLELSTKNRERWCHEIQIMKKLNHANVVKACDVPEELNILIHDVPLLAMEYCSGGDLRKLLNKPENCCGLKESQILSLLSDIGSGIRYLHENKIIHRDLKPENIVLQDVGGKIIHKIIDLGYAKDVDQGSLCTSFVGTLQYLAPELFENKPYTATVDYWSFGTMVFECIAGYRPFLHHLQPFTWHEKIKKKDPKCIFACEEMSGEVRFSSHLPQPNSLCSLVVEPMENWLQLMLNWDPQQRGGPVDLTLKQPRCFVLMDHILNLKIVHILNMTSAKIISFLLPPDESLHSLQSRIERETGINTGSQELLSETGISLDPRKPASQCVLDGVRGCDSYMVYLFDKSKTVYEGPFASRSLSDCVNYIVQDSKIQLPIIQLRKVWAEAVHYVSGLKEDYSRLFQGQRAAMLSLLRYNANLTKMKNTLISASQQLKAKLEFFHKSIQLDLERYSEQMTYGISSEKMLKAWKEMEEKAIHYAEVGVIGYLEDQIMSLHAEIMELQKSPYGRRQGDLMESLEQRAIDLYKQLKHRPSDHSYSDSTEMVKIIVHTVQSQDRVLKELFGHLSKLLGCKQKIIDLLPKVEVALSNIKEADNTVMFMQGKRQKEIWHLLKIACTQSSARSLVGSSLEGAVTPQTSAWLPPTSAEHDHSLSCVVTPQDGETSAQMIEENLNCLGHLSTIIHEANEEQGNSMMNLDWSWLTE
Particulars: at 1 µM.

Assay [7] addresses T4, Inhibitor of nuclear factor kappa-B kinase subunit alpha (Homo sapiens). The following applies: at 10 µM.
Assay [8] has as its target T5, Mitogen-activated protein kinase kinase kinase 7 (Homo sapiens) (UniProt O43318).
T5 sequence (whole entry): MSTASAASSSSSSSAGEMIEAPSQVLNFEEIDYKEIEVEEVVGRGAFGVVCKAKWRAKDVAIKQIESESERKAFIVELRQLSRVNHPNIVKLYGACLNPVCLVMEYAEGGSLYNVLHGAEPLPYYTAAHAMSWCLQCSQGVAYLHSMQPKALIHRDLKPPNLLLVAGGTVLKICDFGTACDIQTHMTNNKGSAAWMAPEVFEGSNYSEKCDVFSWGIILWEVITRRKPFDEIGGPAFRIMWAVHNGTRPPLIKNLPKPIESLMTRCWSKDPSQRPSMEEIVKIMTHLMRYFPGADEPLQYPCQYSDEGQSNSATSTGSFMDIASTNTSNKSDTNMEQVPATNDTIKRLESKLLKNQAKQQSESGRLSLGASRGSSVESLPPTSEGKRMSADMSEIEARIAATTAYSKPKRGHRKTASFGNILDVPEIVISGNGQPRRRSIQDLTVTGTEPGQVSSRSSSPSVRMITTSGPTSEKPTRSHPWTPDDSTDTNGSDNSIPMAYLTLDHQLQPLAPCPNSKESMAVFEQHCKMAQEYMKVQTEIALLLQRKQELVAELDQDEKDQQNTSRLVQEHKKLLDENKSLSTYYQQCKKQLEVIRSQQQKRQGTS
Particulars: at 10 µM.

As for `O=C1Cc2c([nH]c3ccc([N+](=O)[O-])cc23)-c2ccccc2N1`, the residual activity in assay [1] came to 54%; in assay [2] it was 30%; in assay [3] it was 51%; in assay [4], 37%; in assay [5] it was 65%; in assay [6] it was 114%. Moreover, in assay [7], the residual activity stood at 101%.

With `NC(=O)c1cccc(-c2cc(Nc3ccc(OC(F)(F)F)cc3)ncn2)c1`, the residual activity came to 95% in assay [8]; 98% in assay [3]; 79% in assay [4]; 128% in assay [6]; 149% in assay [7].
